Compound activity as filed in PubChem BioAssay.
NPSR antagonist – qHTS Assay for Antagonists of the Neuropeptide S Receptor: cAMP Signal Transduction; Potency, µM (doses to about 38.3 µM), without a hit: top-dose activity change, negative = inhibition, hits mostly inhibitors; CHO-NPSR cells, cAMP TR-FRET, antagonist mode; Q6W5P4; 220,000 tested, 1% active; also: potency is read from the fitted curve at half-maximal effect; nearly all actives have a fitted effect of over 50% in size
IMPase Li inh – qHTS Assay for Identifying the Cell-Membrane Permeable IMPase Inhibitors: Potentiation with Lithium; CHO-M1 cells, IP1 TR-FRET (IP-One), carbachol + lithium; Potency, µM (series often up to 59.4 µM), without a hit: at the top dose activity, negative = IMPase inhibition, usual class: inhibitors; 210,000 tested, 0.35% active;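 also: IP1 builds up when IMPase is blocked and the TR-FRET signal falls; potency is read from the fitted curve at half-maximal effect; plate controls were basal vehicle for no effect and high inhibitor control for full effect; nearly all actives have a fitted effect of over 50% in size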
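Readout is a homogeneous TR-FRET IP1 immunoassay (Ex 320, Em 665 and 620), where raised cytosolic IP1 lowers signal. Cells were CHO-M1 treated 30 min at 37C with test compounds plus a little lithium; AC50 values came from Hill-equation fitting.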
HPGD block – qHTS Assay for Inhibitors of HPGD (15-Hydroxyprostaglandin Dehydrogenase). Potency, µM, for inactives: at the top dose activity change, negative = inhibition, most hits filed as inhibitors. 150,000 tested, 4.3% active. purified HPGD, NADH fluorescence kinetic, PGE2 substrate. AID 894, 2007; active = well fitted inhibition curve with a large enough effect, not every such curve was filed as active; inconclusive = small, poorly fitted or top-dose-only effect, or another doubt; inactive = no such curve, though single readings can be large or run the other way; also: potency is read from the fitted curve at half-maximal effect
Target sequence (P15428 whole entry, looked up): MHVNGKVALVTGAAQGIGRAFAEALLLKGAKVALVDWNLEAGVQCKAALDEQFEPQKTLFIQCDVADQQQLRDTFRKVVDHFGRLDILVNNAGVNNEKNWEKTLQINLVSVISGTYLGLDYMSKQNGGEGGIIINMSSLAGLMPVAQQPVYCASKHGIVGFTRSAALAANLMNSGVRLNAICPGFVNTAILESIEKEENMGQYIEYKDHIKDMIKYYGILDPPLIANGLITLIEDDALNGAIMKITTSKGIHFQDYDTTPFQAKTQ
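20 nM HPGD preincubated 15 min at room temperature with compound in 50 mM Tris-HCl pH 8, 0.01% Tween 20. Started with 1 mM NAD+ and 30 uM prostaglandin E2; NADH fluorescence (360/450 nm) read 5 times over 30-s intervals, last minus first.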
12-hLO inh – qHTS Assay for Inhibitors of 12-hLO (12-human lipoxygenase). Potency, µM (top dose mostly 57.1 µM), without a hit: at the highest dose activity change, negative = inhibition, hits mostly inhibitors. AID 1452, 2008. 150,000 tested, 0.12% active. purified 12-hLO, xylenol orange hydroperoxide absorbance. Polyunsaturated fatty acid lipoxygenase ALOX12 (Homo sapiens), P18054; also: potency is read from the fitted curve at half-maximal effect; nearly all actives have a fitted effect of over 55% in size
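Xylenol orange chromogenic assay: hydroperoxide from 12hLO oxidises Fe(II), giving red-shifted Fe(III)-XO absorbance. Conditions: 150 nM enzyme, 40 uM arachidonic acid, 25 mM Hepes pH 7.0, 0.01% Triton X-100, 30 min, room temperature.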
IMPase inh – qHTS Assay for Identifying the Cell-Membrane Permeable IMPase Inhibitors. CHO-M1 cells, IP1 accumulation, HTRF TR-FRET ratio. inhibition (IP1 accumulation), % at 46.1 µM. 120,000 tested, under 10 active. Inositol monophosphatase 1 (Rattus norvegicus), P97697; active = well fitted curve in the direction sought with a large enough effect in the signal ratio, not every such curve was filed as active; inconclusive = small, poorly fitted or top-dose-only effect, or a change in a side signal; inactive = no such curve, though single readings can be large or run the other way; the % refers to the signal ratio;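 also: cells stimulated with carbachol in lithium chloride buffer; plate controls were DMSO basal wells for no effect and reference inhibitor wells for full effect; higher means more IMPase inhibition seen as more IP1 and lower FRET ratio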
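CHO-M1 cells (CHO stably expressing M1 receptor), compound up to 46 uM final, stimulated with carbachol (50 uM as added) in buffer with 50mM LiCl, pH 7.4, 30 min at 37C. Cytosolic IP1 read by TR-FRET; AC50 from Hill fits.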
ALDH1A1 block – qHTS Assay for Inhibitors of Aldehyde Dehydrogenase 1 (ALDH1A1). Aldehyde dehydrogenase 1A1 (Homo sapiens), P00352. Purified ALDH1A1, NADH fluorescence, propionaldehyde substrate. Potency, µM (top dose mostly 75.3 µM), without a hit: at the highest dose activity, negative = inhibition, hits mostly inhibitors. 220,000 tested, 7.3% active. AID 1030, 2008; active = well fitted inhibition curve with a large enough effect, not every such curve was filed as active; inconclusive = small, poorly fitted or top-dose-only effect, or another doubt; inactive = no such curve, though single readings can be large or run the other way;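 also: potency is read from the fitted curve at half-maximal effect; plate controls were no enzyme wells and a reference inhibitor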
Target sequence (P00352 whole entry, looked up): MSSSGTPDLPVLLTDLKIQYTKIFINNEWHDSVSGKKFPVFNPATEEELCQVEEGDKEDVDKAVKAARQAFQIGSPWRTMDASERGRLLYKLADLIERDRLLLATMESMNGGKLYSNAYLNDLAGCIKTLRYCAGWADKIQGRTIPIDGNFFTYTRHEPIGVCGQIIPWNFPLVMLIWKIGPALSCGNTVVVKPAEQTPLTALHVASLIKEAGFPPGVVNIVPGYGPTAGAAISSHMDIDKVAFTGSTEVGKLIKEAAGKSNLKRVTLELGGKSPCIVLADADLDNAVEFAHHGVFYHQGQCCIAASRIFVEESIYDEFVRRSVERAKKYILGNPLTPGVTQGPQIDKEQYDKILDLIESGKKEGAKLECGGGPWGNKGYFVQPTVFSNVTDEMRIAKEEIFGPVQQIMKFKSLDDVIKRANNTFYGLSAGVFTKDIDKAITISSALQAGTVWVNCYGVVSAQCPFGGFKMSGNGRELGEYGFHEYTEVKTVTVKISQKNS
Numbers without * were called inactive; [ ] = remark or other dose. Shown are actives, neighbours in structure and some others; about 8.9% of the full set was active somewhere. Unless noted, calls follow the shape of the dose curve; as a rule, active = well fitted curve in the direction sought with a large enough effect; inconclusive = small, poorly fitted or top-dose-only effect, or another doubt; inactive = no such curve, though single readings can be large; an effect the other way counts as inactive or inconclusive. Unless noted, % is scaled to controls: 0 for no effect and ±100 for the full control effect.

For Cc1cc(C)c2nc(N3CCC(C(=O)NCc4cccnc4)CC3)sc2c1 the results were NPSR antagonist 5%, IMPase Li inh 4% and ALDH1A1 block 4%.
Screening COC(=O)c1cnc2ccccc2n1 returned NPSR antagonist -7%[46.1 µM], IMPase Li inh -2%, HPGD block -12%, 12-hLO inh 15%, IMPase inh inconclusive and ALDH1A1 block 1%.
Screening O=C(O)CC1(O)C(=O)N(Cc2ccccc2)c2ccccc21 (centres undefined) returned NPSR antagonist -19%, IMPase Li inh 1% and ALDH1A1 block 20µM*.
`COc1ccccc1-n1c(N)c(C(N)=O)sc1=S` gave NPSR antagonist 17%[46.1 µM], IMPase Li inh 14%[38.3 µM], HPGD block 28µM*, 12-hLO inh 0%, IMPase inh 2 and ALDH1A1 block 28µM*.
`COc1ccc(-c2n(CC(=O)OC3CC(C)CCC3C(C)C)c3ccccc3[n+]2C)cc1` (centres undefined) gave NPSR antagonist 15%, IMPase Li inh 20% and ALDH1A1 block 6.3µM*.
Screening COc1ccc2c(c1)OC/C(=C\c1ccc(OC)c(O)c1)C2=O returned IMPase Li inh 33%, HPGD block 11µM*, 12-hLO inh -24% and ALDH1A1 block 5.6µM*.
O=C(c1cncc(Br)c1)N1CCc2ccccc2C1 was read as NPSR antagonist 3%[46.1 µM], IMPase Li inh 23%[38.3 µM], HPGD block 10µM*, 12-hLO inh 7%, IMPase inh -9 and ALDH1A1 block 6%.
`CSc1ccc(/C=N/Nc2cccc(C(=O)O)c2)cc1` gave NPSR antagonist -5%, IMPase Li inh 12% and ALDH1A1 block -9%.
Screening CCCCC1=CC2=C(c3ccco3)C(=O)C(C)(OC(=O)c3ccc(OC)cc3)C(=O)C2=CN1Cc1ccccc1 (centres undefined) returned NPSR antagonist -52%, IMPase Li inh -12%, HPGD block -8%, 12-hLO inh -6%[11.4 µM] and ALDH1A1 block 1%[13.5 µM].
`COc1ccc(NCC(=O)Nc2ccccc2C#N)cc1Cl` gave NPSR antagonist -15%[46.1 µM], IMPase Li inh 27%[38.3 µM], HPGD block inconclusive, 12-hLO inh -8%, IMPase inh -8 and ALDH1A1 block inconclusive.
Cc1cc(C)n2c(SCc3c(C)noc3C)nnc2n1 was read as NPSR antagonist 8%[46.1 µM], IMPase Li inh -2%, HPGD block inconclusive, 12-hLO inh 4%, IMPase inh -6 and ALDH1A1 block 2%.
For O=C(CC1C(=O)CCCC1=O)c1ccccc1 the results were NPSR antagonist 8%, IMPase Li inh 11% and ALDH1A1 block 8.9µM*.
`COC(=O)C1=C(C)N(Cc2ccccc2)[C@]23O[C@](C(=O)OC)(C(=O)N2C1c1ccccc1)C1C(=O)N(c2ccccc2)C(=O)C13` (some centres undefined) gave ALDH1A1 block 16%[13.5 µM].
For Cc1ccc(CSc2nc3ccccc3cc2C=O)cc1 the results were NPSR antagonist 11%[46.1 µM], IMPase Li inh 25%[38.3 µM], HPGD block 5µM*, 12-hLO inh -4%, IMPase inh 4 and ALDH1A1 block inconclusive.
For NC(=O)Cn1c(=O)n(Cc2ccco2)c(=O)c2c3c(sc21)CCCCC3 the results were NPSR antagonist 29%[46.1 µM], IMPase Li inh 5%[38.3 µM], HPGD block -18%, 12-hLO inh -11%, IMPase inh 9 and ALDH1A1 block 11µM*.
Screening Cc1c(C(=O)OC(C)C)sc(N)c1C(=O)OC(C)C returned NPSR antagonist -39%, IMPase Li inh 15%, HPGD block 22µM*, 12-hLO inh 0% and ALDH1A1 block inconclusive.
Screening Cc1ccc(C)c(N2N=C(C(=O)Nc3ccc(S(=O)(=O)N4CCCC4)cc3)CCC2=O)c1 returned NPSR antagonist -22%.
For Cc1ccc(C)c(C(=O)CSc2n[nH]c(-c3ccncc3)n2)c1 the results were NPSR antagonist -21%[46.1 µM], 12-hLO inh -2%, IMPase inh -5 and ALDH1A1 block 5µM*.
For O=C(Cn1cnc2ccccc2c1=O)Nc1ccc(-c2nnc3n2CCCCC3)cc1 the results were NPSR antagonist -11%[46.1 µM], IMPase Li inh -5%[38.3 µM], HPGD block 13µM*, 12-hLO inh -4%, IMPase inh -2 and ALDH1A1 block 14µM*.
`CCNc1nc(NC(C)C)nc(N(C)C#N)n1` gave NPSR antagonist 6%.
COC1=C(Nc2ccc(OC)cc2)C(=O)c2ccccc2C1=O was read as NPSR antagonist -30%, IMPase Li inh 56%, HPGD block 16µM*, 12-hLO inh -7% and ALDH1A1 block inconclusive.
Screening CC(C)(C)n1nnnc1CN1CCSCC1 returned NPSR antagonist 5%[46.1 µM], IMPase Li inh -12%, HPGD block -2%, 12-hLO inh 5%, IMPase inh -7 and ALDH1A1 block 25µM*.
Screening CCC(C)Oc1cccc(OCCCCN2C(=O)NC(C)(C)C2=O)c1 (centres undefined) returned NPSR antagonist -14%[46.1 µM], IMPase Li inh 0%[38.3 µM], HPGD block -8%, 12-hLO inh 2%, IMPase inh -8 and ALDH1A1 block -12%.
Cc1cc(OCC(=O)Nc2ccccc2F)nc(C(C)C)n1 was read as NPSR antagonist -4%[46.1 µM], IMPase Li inh 21%[38.3 µM], HPGD block 1%, 12-hLO inh 3%, IMPase inh 13 and ALDH1A1 block 5%.
Screening O=C1c2ccccc2-c2c1cccc2C(=O)N1CCN(C(=O)c2ccco2)CC1 returned NPSR antagonist -6%[46.1 µM], IMPase Li inh -1%[38.3 µM], HPGD block -10%, 12-hLO inh -5%, IMPase inh 6 and ALDH1A1 block 16µM*.
Screening CC(C)(C)C1CCC2(CC1)NC(=S)N(c1ccccc1)N2 (centres undefined) returned NPSR antagonist -12%[46.1 µM], IMPase Li inh 10%, HPGD block 11µM*, 12-hLO inh -23%, IMPase inh -7 and ALDH1A1 block inconclusive.
